Bioassay records: PubChem BioAssay, The Scripps Research Institute Molecular Screening Center
A selection: hits, their analogues and other compounds. The true share with any hit is near 1.3%.
PREPL inhibitor: inhibits the human prolyl oligopeptidase-like enzyme | Q4J6C6 | inhibition, % at 5.96 µM | AID 2751 | 320,000 compounds, 0.68% hits | recombinant PREPL, fluorescence polarization activity-based probe; in the data active means inhibition above about 43%
LYPLA2 inh: blocks human lysophospholipase 2, a PME1 counter-screen | O95372 | recombinant LYPLA2, FP-Rh probe fluorescence polarization | inhibition, % at 5.9 µM | 320,000 compounds, 0.38% hits | AID 2177;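 active means inhibition above the screen-wide mean plus 3 SD, limit set per campaign, cut at about 26% in these data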
Target sequence (O95372 whole entry, looked up): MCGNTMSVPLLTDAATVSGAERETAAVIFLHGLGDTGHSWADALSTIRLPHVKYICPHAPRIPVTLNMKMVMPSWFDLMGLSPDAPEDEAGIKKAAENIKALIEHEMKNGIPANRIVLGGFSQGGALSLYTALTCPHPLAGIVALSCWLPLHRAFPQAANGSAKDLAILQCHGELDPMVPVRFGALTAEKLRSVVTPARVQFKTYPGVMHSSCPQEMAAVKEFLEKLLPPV
LYPLA1 counter: LYPLA1 (human) inhibition in PME1 counter-screen. 320,000 compounds, 0.16% hits. inhibition, % at 5.9 µM. recombinant LYPLA1, FP-Rh probe fluorescence polarization. O75608;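 active means inhibition above the mean of all tested compounds plus 3 SD, set per campaign, cut at about 14% in these data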;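 further: inhibitors block serine hydrolase probe labeling of LYPLA1 so polarization falls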
Target sequence (O75608 whole entry, looked up): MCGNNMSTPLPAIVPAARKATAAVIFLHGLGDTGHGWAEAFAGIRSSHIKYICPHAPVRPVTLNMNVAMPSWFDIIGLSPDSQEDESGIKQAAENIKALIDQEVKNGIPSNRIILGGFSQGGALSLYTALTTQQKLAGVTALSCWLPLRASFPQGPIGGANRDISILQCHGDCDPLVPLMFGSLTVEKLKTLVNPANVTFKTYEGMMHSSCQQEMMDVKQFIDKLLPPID
EBNA-1 inh: blocks EBNA-1 binding to DNA. EBNA-1 DNA binding, fluorescence polarization. 300,000 compounds, 0.34% hits. AID 1950. inhibition, % at 14.8 µM; in the data active means inhibition above about 28%
ZTA DNA inh: ZTA (EBV) inhibition in EBNA-1 counter-screen; AID 2234; P03206; 320,000 compounds, 0.15% hits; ZTA-DNA binding, fluorescence polarization; inhibition, % at 11 µM; in the data active means inhibition above about 33%
LYPLA2 confirm: counter-screen for PME1 inhibitors: confirmation of human LYPLA2 inhibitors | shares compounds with LYPLA2 inh | recombinant LYPLA2, FP-Rh probe fluorescence polarization | inhibition, % at 5.9 µM | 1,100 compounds, 72% hits;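 active means mean inhibition across replicates above the hit cutoff set in the primary screen, cut at about 26% in these data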;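 further: blocked labeling of the enzyme by serine hydrolase FP-Rh probe lowers polarization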
LYPLA2 ABPP: LYPLA2 (human) inhibition, late stage results; shares compounds with LYPLA2 inh; rhLYPLA2 in mouse brain proteome, gel ABPP FP-Rh; inhibition, % at 20 µM; 150 compounds, 30% hits; AID 652029;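 active means inhibition of LYPLA2 enzyme probe labeling above about 50%, limit read from the data; inactive means inhibition below that limit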;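 further: loss of FP-Rh probe labeling of the LYPLA2 gel band measured as band density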
Each line names hits and unclear results; the compound was inactive in the other large screens (follow-up assays come after a bar, where shown).

O=C(/C=C/c1ccco1)N1CCN(C/C=C/c2ccccc2)CC1	LYPLA2 inh 27 | LYPLA2 confirm inactive
Cc1cc(C)cc(N(CCC#N)C(=O)COC(=O)c2nc3nc(C)cc(C)n3n2)c1	none
Cc1noc(C)c1C(=O)OCC(=O)Nc1cccc(S(N)(=O)=O)c1	none
CCc1cc(C(=O)OC)c(NC(=O)CN2CCN(C(=O)C3CCCO3)CC2)s1 (stereo not drawn)	none
Cc1ccc(S(=O)(=O)N(C)CC(=O)O/N=C(\N)c2ccc([N+](=O)[O-])cc2)cc1	LYPLA2 inh 67 | LYPLA2 confirm 58 | LYPLA2 ABPP inactive
CCCCc1nc(SCC(=O)Nc2cccc(Cl)c2)n[nH]1	none
Cc1cc(CCCCCCCCc2cc(C)cc(=O)o2)oc(=O)c1	LYPLA2 inh 37 | LYPLA2 confirm 45
CC(=O)c1ccc(N2CCN(C(=O)/C=C/c3ccc4ccccc4n3)CC2)cc1	LYPLA2 inh 33 | LYPLA2 confirm 39
Fc1ccc(CSc2ncnc3ccccc23)cc1	LYPLA2 inh 26 | LYPLA2 confirm 26
O=[N+]([O-])c1ccc(C[n+]2cc(-c3ccccc3)n3c2CCCCC3)cc1	none
O=C(COc1ccc(Br)cc1Cl)NC(=S)N1CCc2ccccc21	none
Cc1cccc([C@@H]2[C@@H]3C(=O)N(Cc4ccccc4)C(=O)[C@@H]3[C@]3(Cc4ccccc4)C(=O)N(c4cccc(F)c4)C(=O)N23)c1	none
O=C(NNc1ccccc1[N+](=O)[O-])Nc1cccc(Cl)c1	LYPLA2 inh 40 | LYPLA2 confirm 46
CCN(CC(=O)NCc1cccs1)C(=O)c1cc(S(=O)(=O)N2CCOCC2)ccc1C	LYPLA2 inh 29 | LYPLA2 confirm inactive
Cc1cccc(Oc2cc(NC(=O)Cn3cnc([N+](=O)[O-])n3)cc([N+](=O)[O-])c2)c1	LYPLA2 inh 42 | LYPLA2 confirm inactive
COCCn1c(=NC(=O)c2sc3ccccc3c2Cl)sc2cc(S(N)(=O)=O)ccc21	none
Cc1ccc(C)c(NC(=O)CSc2ccc(-c3cccs3)nn2)c1	none
CCOC(=O)N1CCN(C(=O)c2ccc(Cn3c(=S)[nH]c4cc(C(=O)OC)ccc4c3=O)cc2)CC1	LYPLA2 inh 29 | LYPLA2 confirm inactive
CC(C)CC(=O)Nc1c2c(nn1-c1ccc(F)cc1)CS(=O)(=O)C2	none
Cc1cccc(-n2nnnc2SCC(=O)c2cc(C)n(CC3CCCO3)c2C)c1 (stereo not drawn)	none
Cc1cc(NC(=O)COC(=O)c2c(C)noc2C)ccc1Br	LYPLA2 inh 49 | LYPLA2 confirm 53
COc1ccc(C(=O)O)cc1S(=O)(=O)Nc1ccc2cn[nH]c2c1	none (no result: LYPLA2 inh, LYPLA1 counter, EBNA-1 inh, ZTA DNA inh)
CC(C)CCn1c(=O)c2sccc2n2c(CCCC(=O)N3CCC(N4CCCCC4)CC3)nnc12	LYPLA2 inh 28 | LYPLA2 confirm inactive
O=C(Nc1ccc(N2CCN(C(=O)c3ccco3)CC2)cc1)c1cc(Br)ccc1Cl	LYPLA2 inh 44 (no result: EBNA-1 inh) | LYPLA2 confirm 49
CCOc1cc(C2NC(=O)CCC2[N+](=O)[O-])cc(Br)c1OCC (stereo not drawn)	none
O=C(c1ccco1)N1CCN(C(=S)Nc2ccc(F)c(Cl)c2)CC1	LYPLA2 inh 66 | LYPLA2 confirm 68 | LYPLA2 ABPP inactive
O=C1c2ccc(Oc3ccc([N+](=O)[O-])cc3)cc2C(=O)N1CCCO	LYPLA2 inh 46 | LYPLA2 confirm 50
COc1ccccc1C(=O)NC(=S)Nc1ccc(N2CCN(C(=O)c3ccco3)CC2)cc1	LYPLA2 inh 27 | LYPLA2 confirm inactive
Cc1ccc(C)c(S(=O)(=O)NCc2ccc(C(=O)N3CCC(Cc4ccccc4)CC3)cc2)c1	LYPLA2 inh 45 | LYPLA2 confirm 47
O=C(Cn1cnc(S(=O)(=O)N2CCCC2)c1)Nc1ccc(OC(F)(F)F)cc1	none
CS(=O)(=O)N(Cc1ccccc1Cl)c1ccc(C(=O)N2CCCC2)cc1	none
CCOc1cccc(Nc2ccc([N+](=O)[O-])cn2)c1	LYPLA2 inh 28 | LYPLA2 confirm inactive
COc1ccc(C(=O)NCC(=O)OCC(=O)NC2CCCCCC2)cc1	none (no result: LYPLA2 inh, LYPLA1 counter, EBNA-1 inh, ZTA DNA inh)
O=C1c2ccc(Oc3ccc4c(c3)C(=O)N(CCCCO)C4=O)cc2C(=O)N1CCCCO	LYPLA2 inh 29 | LYPLA2 confirm 35
COc1ccc(N2CCN(C(=O)c3ccc(N(C)S(=O)(=O)c4ccc(C)cc4)cc3)CC2)cc1	LYPLA2 inh 50 | LYPLA2 confirm 55 | LYPLA2 ABPP inactive
COc1ccccc1NC(=O)Cn1cnc2sc(C(=O)NCc3ccco3)c(C)c2c1=O	LYPLA2 inh 64 | LYPLA2 confirm 57 | LYPLA2 ABPP inactive
c1ccc(-c2ccc(C(c3ccccc3)n3ccnc3)cc2)cc1 (stereo not drawn)	LYPLA2 inh 27 | LYPLA2 confirm inactive
COc1ccc(CCNCc2ccc(OCc3ccccc3)cc2)cc1	LYPLA2 inh 32 | LYPLA2 confirm 30
O=C(/C=C/c1ccccc1Cl)N(Cc1ccc(Cl)cc1)C1CCS(=O)(=O)C1 (stereo not drawn)	none
COc1ccccc1-c1nnc(N)s1	LYPLA2 inh 28 | LYPLA2 confirm inactive
O=C(O)c1cc(NN=Nc2cccc([N+](=O)[O-])c2)cc([N+](=O)[O-])c1	LYPLA2 inh 28 | LYPLA2 confirm 28
C/C(=N\Nc1ccc(S(=O)(=O)Nc2ccccc2)cc1[N+](=O)[O-])c1ccncc1	none
CCN(CC)CCCNC(=O)c1sc2ncn(CC(=O)Nc3ccc(C)c(Cl)c3)c(=O)c2c1C	LYPLA2 inh 38 | LYPLA2 confirm 40
O=C(Cc1cccs1)N1CCC(c2nc3c(nnn3Cc3ccccc3Cl)c(=O)[nH]2)CC1	none
COc1cccc(CNC(=O)COC(=O)c2ccc(Cl)s2)c1	none (no result: LYPLA2 inh, LYPLA1 counter, EBNA-1 inh, ZTA DNA inh)
COc1ccc(NC(=O)c2ccc(COc3ccccc3Br)o2)cc1OC	none
